High-throughput results from PubChem.
Rows were chosen to be rich in hits. Some 6.5% of all compounds tested hit in one or more screens of this group.
NADH enzymes – inhibition of NAD/NADH coupling enzymes, library profiling; IC50, µM (titrated, usually from 10 µM), for inactives: at the highest dose inhibition; 0.02% of 65,000 active; coupled PK/LDH NADH assays, four targets; AID 774;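 active = single-dose screening hits from any of four coupled enzyme assays that gave an IC50 when retested across doses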;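 note: the DPM-DC format reads NADH fluorescence rather than 340 nm absorbance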
Spn MK inh – blocks S. pneumoniae mevalonate kinase | purified MK, PK/LDH-coupled NADH absorbance 340 nm | inhibition, % at 10 µM | 0.48% of 65,000 active | AID 555;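 active = ranked among the strongest by inhibition in the single 10 µM screen, a fixed top-ranked set picked for dose follow-up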
PMK inhibit – S. pneumoniae PMK inhibition. 0.49% of 65,000 active. inhibition, % at 10 µM. purified PMK, PK/LDH-coupled NADH absorbance 340 nm;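 active = top-ranked compounds by inhibition in the single 10 µM screen, taking a fixed number of the strongest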;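 note: 0% = full reaction with DMSO carrier and 100% = background rate without enzyme reaction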
DPM-DC inhibit – S. pneumoniae DPM-DC inhibition. purified DPM-DC, PK/LDH coupled NADH fluorescence. calls only at 10 µM. AID 556. 0.49% of 65,000 active;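 active = the 320 compounds with the highest percent inhibition in the single-dose primary screen, excluding strongly autofluorescent ones, cut at about 32% in these data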;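 note: kinetic rate of NADH fluorescence loss reporting ADP formed by the decarboxylase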
Fluor 339 460 – intrinsic fluorescence of library compounds, ex339/em460 – biochemical, MLSMR library, data from DPM-DC assay, artefact control, profiling panel; 5.5% of 65,000 active; fluorescence fold increase at 10 µM; compound autofluorescence, ex339/em460 nm, NADH buffer; stronger effect = higher value; 1 = no-compound wells, NADH background;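 active = at 10 µM, mean starting fluorescence two-fold or more over control wells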;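 note: signal is the first read of a kinetic run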
Abs 340nm – compounds absorbing at 340 nm | compound absorbance at 340 nm, fold over control | fold change at 10 µM | 65,000 tested, under 10 active | AID 708;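 active = at 10 µM dose, initial 340 nm absorbance at least 2 fold that of control wells; inactive = change under 2 fold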;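 note: initial absorbance extrapolated from kinetic A340 decline of NADH oxidation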
Numbers without * were called inactive; i = inactive; / = not tested or not shown; + = active, no number.

SMILES	NADH enzymes	Spn MK inh	PMK inhibit	DPM-DC inhibit	Fluor 339 460	Abs 340nm
O=C(NCc1ccco1)c1ccc2c(=O)n(CC3CCCO3)c(=S)[nH]c2c1 (stereo not given)	2.0%	5.0	10.0	i	1.03	1
CCN1CCN(C(c2ccccc2OC)c2nnnn2C2CCCCC2)CC1 (stereo not given)	11.0%	14.0	18.0	i	1.08	0.99
CCCOc1ccc(-c2nnc(-c3ccncc3)o2)cc1	7.0%	2.0	3.0	i	2.4*	1
Fc1ccc(-c2nn3c(C4COc5ccccc5O4)nnc3s2)cc1 (stereo not given)	5.0%	8.0	6.0	i	1.09	0.99
O=C1CC(N(Cc2ccco2)C(=O)Nc2ccc(F)cc2)C(=O)N1c1ccc(F)cc1 (stereo not given)	8.0%	14.0	5.0	i	1.13	1.06
Nc1ccc(CN2CCN(c3ccc4ccccc4n3)CC2)cc1	4.0%	5.0	7.0	i	1.6	1.08
OC(C#Cc1ccccn1)c1cccs1 (stereo not given)	14.0%	12.0	16.0	i	0.9	0.98
COc1cccc(CNC(=O)Cn2cccc2)c1	4.0%	6.0	7.0	i	1.04	0.98
CCOc1cc(S(=O)(=O)NCc2ccco2)c(OCC)cc1-n1cnnn1	10.0%	7.0	13.0	/	3.21*	1.02
O=C(CSc1nnc(-c2ccccc2O)o1)Oc1ccc(OCc2ccccc2)cc1	2.0%	2.0	2.0	/	3.97*	1.05
COc1ccc(NC(=O)c2cnc3ccccn3c2=O)c(OC)c1	1.0%	0.0	4.0	i	1.07	1.18
COc1ccc(N(Cc2ccco2)C(=O)c2ccccc2F)cc1OC	5.0%	5.0	9.0	i	1.13	0.99
COC(=O)C1=CN(CC2CCCO2)C=C(C(=O)OC)C1c1cc(OC)c(OC)c(OC)c1 (stereo not given)	10.0%	1.0	18.0	/	2.12*	1.07
CC1(C)CC(=O)C=C(Nc2ccccc2F)C1	5.0%	3.0	12.0	i	1.09	1.05
O=S(=O)(Nc1ccc(C(F)(F)F)cc1)c1cnc[nH]1	20.0%	12.0	8.0	+	0.63	0.99
COc1ccc(CCNc2oc(-c3ccccc3OC)nc2C#N)cc1	6.0%	16.0	18.0	/	2.96*	1.01
CCOC(=O)C1CSC(CC(=O)Nc2ccc(Cl)cc2)C(=O)N1 (stereo not given)	3.0%	9.0	20.0	i	1.05	1.01
O=C1c2oc3ccccc3c(=O)c2C(c2ccc(Cl)cc2)N1c1ncccn1 (stereo not given)	3.0%	4.0	4.0	i	1.07	1.01
CCOC(=O)C1CCCN(C(=O)c2sc3nc(-c4ccc(OC)cc4)cn3c2C)C1 (stereo not given)	8.0%	4.0	20.0	i	1.12	1.01
Cc1nn(-c2ccc(C(=O)O)cc2)c(N)c1-c1ccccc1	6.0%	3.0	15.0	i	1.05	0.97
CCCCS(=O)CC(COCc1ccccc1)OC(=O)CSc1nc(C)cc(C)n1 (stereo not given)	5.0%	6.0	10.0	i	1.11	1.01
CCOc1ccc(C2C=C(c3ccc(F)cc3)Nc3ncnn32)cc1 (stereo not given)	2.0%	0.0	0.0	/	2.48*	1.02
Cn1c(C(C#N)C2=C(Cl)C(=O)N(c3ccccc3)C2=O)nc2ccccc21 (stereo not given)	10.0%	1.0	17.0	i	1.12	1.03
O=C(Nc1ccc2nn(-c3ccccc3)nc2c1)c1ccc(Br)o1	9.0%	6.0	18.0	+	1.8	1.01
Cn1cc(C(=O)c2ccc(Cl)cc2)cc1-c1nc2ccccc2n1C	1.0%	0.0	3.0	i	1.24	1.11
SMILES	NADH enzymes	Spn MK inh	PMK inhibit	DPM-DC inhibit	Fluor 339 460	Abs 340nm
Cn1cc(Cl)nc1C(O)c1ccccc1 (stereo not given)	4.0%	0.0	12.0	i	1.12	1
Cc1oc(-c2ccccc2F)nc1CN1CCC(C(=O)NCCC2=CCCCC2)CC1	4.0%	0.0	10.0	i	0.94	1.05
CN(Cc1ccccc1)c1nc2c(c(=O)[nH]c(=O)n2C)n1C	7.0%	10.0	12.0	i	1.02	1
CCOc1ccccc1C(=O)N(C)Cc1cc2cc(OC)ccc2[nH]c1=O	9.0%	9.0	1.0	i	2.69*	1.06
CCOC(=O)CS(=O)(=O)c1nc(-c2ccccc2)cc(C(F)(F)F)n1	4.0%	10.0	6.0	i	1.04	0.98
N#Cc1nc(-c2ccccc2F)oc1NCCN1CCOCC1	13.0%	5.0	20.0	/	2.12*	1.09
COc1cc2c(cc1NC(=O)CSc1nnnn1-c1ccccc1)oc1ccccc12	4.0%	6.0	5.0	i	2.17*	1.04
N#Cc1nn(-c2ccccc2)nc1N1CCCCC1	6.0%	0.0	12.0	/	5.04*	1.01
COc1ccc(C)cc1NC(=O)CCC(=O)Nc1ccc2nc(N3CCN(C)CC3)cc(C)c2c1	15.0%	8.0	8.0	i	2.48*	1.01
Cc1cccc(Cc2c(C)nc3c(C(=O)NCc4ccco4)cnn3c2C)c1	7.0%	1.0	13.0	i	3.85*	1.04
COc1ccc2c(c1)CCc1c(C(=O)Nc3ccn(Cc4ccc(C)cc4)n3)noc1-2	4.0%	0.0	13.0	i	1.17	1.04
O=C(CN1CCN(c2ncccn2)CC1)NCCC1=CCCCC1	22.0%	49.0*	2.0	i	1.16	1.06
CC(NC(=O)OCc1ccccc1)C(=O)NCC1CCCO1 (stereo not given)	9.0%	12.0	6.0	i	1.07	0.99
COC(=O)c1cc2c(s1)-c1ccccc1OC2	9.0%	6.0	11.0	/	2.1*	1.12
COC(=O)C(CC(C)C)Oc1ccc2c(C)cc(=O)oc2c1 (stereo not given)	7.0%	3.0	0.0	i	1.67	1.07
COCCOC(=O)c1c(C)oc2ccc(OC(=O)c3ccc4c(c3)OCO4)cc12	4.0%	0.0	11.0	i	1.13	1.05
Cc1cccc(-n2c(N)c(C(=O)NCCN3CCOCC3)c3nc4ccccc4nc32)c1	5.0%	0.0	10.0	/	5.07*	1.09
COc1ccc(N2CCN(c3oc(-c4ccco4)nc3C#N)CC2)cc1	10.0%	16.0	13.0	i	1.13	1.04
Cc1cc(C)c2c(c1)-c1cc(C)nn1C(c1ccc3c(c1)OCO3)N2 (stereo not given)	6.0%	4.0	5.0	i	2.67*	0.99
Cc1cccc(C(=O)Nc2cc(=O)n(C)c(=O)n2C)c1	17.0%	2.0	10.0	+	0.55	1.02
CC(C)Cn1c(N)c(C(=O)COC(=O)c2cc(-c3ccco3)nc3ccccc23)c(=O)n(C)c1=O	1.0%	0.0	0.0	/	2.14*	1.01
